Test results from PubChem BioAssay (NCI).
The panel holds about 83,000 compounds, 20% with a hit somewhere; the sample as a whole holds those more often.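 Testing used 96-well plates and a 48-hour single-concentration exposure. Example: -40 means 40% of the starting cells died.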 A number with no mark means an inactive call. Calls of active or inactive are those of the source. Rule for the calls: active = growth percent below 10; inactive = the rest.

Tests used:
Experiment in all cases: NCI-60 one-dose screen, 48 h (100 = growth as untreated, 0 = no growth, -100 = all killed)
Settings in all cases: 10 µM unless noted
NCI-H23 lung = tested on: NCI-H23 lung
NCI-H226 lung = tested on: NCI-H226 lung
NCI-H322M lung = tested on: NCI-H322M lung
HOP-62 NSCLC = tested on: HOP-62 NSCLC
NCI-H460 lung = tested on: NCI-H460 lung
HOP-92 NSCLC = tested on: HOP-92 NSCLC
NCI-H522 lung = tested on: NCI-H522 lung
A549/ATCC NSCLC = tested on: A549/ATCC NSCLC
786-0 renal = tested on: 786-0 renal
COLO 205 colon = tested on: COLO 205 colon
DU-145 prostate = tested on: DU-145 prostate
K-562 leukemia = tested on: K-562 leukemia
MALME-3M melanoma = tested on: MALME-3M melanoma
MDA-MB-231 breast = tested on: MDA-MB-231 breast
RXF 393 renal = tested on: RXF 393 renal
SF-268 CNS = tested on: SF-268 CNS
SF-295 CNS = tested on: SF-295 CNS
SF-539 CNS = tested on: SF-539 CNS
UACC-257 melanoma = tested on: UACC-257 melanoma
M14 melanoma = tested on: M14 melanoma

| Structure (SMILES) | growth (NCI-H23 lung) | growth (NCI-H226 lung) | growth (NCI-H322M lung) | growth (HOP-62 NSCLC) | growth (NCI-H460 lung) | growth (HOP-92 NSCLC) | growth (NCI-H522 lung) | growth (A549/ATCC NSCLC) [%] | growth (786-0 renal) | growth (COLO 205 colon) | growth (DU-145 prostate) | growth (K-562 leukemia) | growth (MALME-3M melanoma) | growth (MDA-MB-231 breast) | growth (RXF 393 renal) | growth (SF-268 CNS) | growth (SF-295 CNS) | growth (SF-539 CNS) | growth (UACC-257 melanoma) | growth (M14 melanoma) |
| --- | --- | --- | --- | --- | --- | --- | --- | --- | --- | --- | --- | --- | --- | --- | --- | --- | --- | --- | --- | --- |
| O=C(CCl)Oc1ccc(-c2ccccc2)c(Br)c1 | 100% | 96.4% | 105% | 107% | 104% | 92% | 107% | 106 | 105% | 108% | 104% | 103% | 107% | 109% | 106% | 104% | 107% | 99.4% | 106% | 103% |
| COc1cc2c(cc1-c1c(C)noc1C)ncc1nc(-c3ccccn3)n([C@H](C)COC(F)F)c12 | 61.1% | 57.8% | 51.4% | 40.9% | 57.7% | 26.7% | 29.3% | 39 | 50.4% | 29.8% | 64.2% | 32.8% | 70.1% | 41.2% | 60.8% | 70.9% | 60.4% | 41.7% | 44.4% | 49.5% |
| Cc1nc2c3c(-c4ccccc4)c(-c4ccccc4)oc3ncn2n1 | 93.1% | 92.2% | 102% | 90.7% | 98% | 81.7% | 80.8% | 101 | 99.1% | 110% | 104% | 94.3% | 109% | 83.3% | 99.6% | 94% | 92.7% | 90.2% | 106% | 102% |
| CN(Cc1cc(Cl)cc(Cl)c1O)Cc1cc(Cl)cc(Cl)c1O | 76.9% | 71.5% | 54.9% | 54.6% | 45.6% | 92.5% | 72.2% | 61.2 | 94.7% | 99.5% | 68.9% | 98.5% | 92.7% | 78.5% | 81.8% | 62.6% | 58.1% | 81.9% | 82.4% | 71% |
| CN1CCN(c2ccc3nc(-c4ccc(OCCCCN5CCN(CCCCN6C(=O)c7cccc8cccc(c78)C6=O)CC5)cc4)[nH]c3c2)CC1 | 85.3% | 86.6% | 90.5% | 64.1% | 71.9% | -54.4% (active) | 65% | 57.1 | 53% | 77.8% | 45% | 56.5% | 28% | 62.7% | 16.1% | 65.7% | 29.1% | 39.8% | 59.8% | 94.9% |
| O=C1/C(=C/c2ccc(Cl)cc2)SC(=S)N1CCc1ccc(O)cc1 | 89.7% | 96.1% | 99.3% | 99.9% | 99.3% | 73.7% | -30% (active) | 87 | 78.6% | 110% | 50.2% | 96.9% | 81.5% | 84% | 94.1% | 85% | 102% | 80% | 99.5% | 104% |
| CCCCCCCCCCCCC[N+](C)(C)Cc1ccccc1 | -22.8% (active) | -8.07% (active) | 82.5% | -73.1% (active) | 0.965% (active) | -64.3% (active) | -60.1% (active) | 40.5 | -56.1% (active) | -91.8% (active) | 0.808% (active) | 2.97% (active) | -44.7% (active) | -55.6% (active) | -73.3% (active) | -84.5% (active) | 13.5% | -73% (active) | -44.2% (active) | -66.6% (active) |
| CC1=C[C@H]2c3c(c(O)c(O)c4oc5cc(O)ccc5c(=O)c34)[C@H](c3cc(O)c(O)c4oc5cc(O)ccc5c(=O)c34)[C@H]2C(C)(C)C1 | 15.8% | 26.3% | 63.6% | 39.8% | 0.208% (active) | -9.21% (active) | 13.7% | 13.1 | 47.9% | 46.6% | 34.4% | 6.38% (active) | 60.8% | 50.9% | 54.5% | 36% | 21.5% | 20.4% | 62.7% | 38.3% |
| O=C1C=C(OCC=C(Cl)Cl)C(=O)c2ccccc21 | 57.4% | 97.3% | 101% | 87.2% | 99.9% | 73.7% | 51.8% | 91.3 | 94.9% | 137% | 77.4% | 80% | 80.9% | 84.7% | 86.6% | 94.4% | 92.8% | 93.2% | 76.4% | 83.3% |
| CC(=O)Nc1ccc(-n2c(O)c(/C=N/NC(=O)Cc3ccccc3Nc3c(Cl)cccc3Cl)sc2=S)cc1 | 95.4% | 104% | 102% | 99.7% | 101% | 92.7% | 94.2% | 101 | 102% | 119% | 105% | 94.6% | 108% | 107% | 105% | 94.4% | 99.4% | 98.4% | 103% | 103% |
| COc1cc(-c2nc3ccccc3[nH]2)ccc1OCC(=O)N=Nc1c(O)[nH]c2ccc(Cl)cc12 | -42.4% (active) | 103% | -7.85% (active) | -61.5% (active) | -75.8% (active) | -36.2% (active) | -43.4% (active) | 35.6 | -79.9% (active) | -48.5% (active) | -37.8% (active) | -25.4% (active) | -66.9% (active) | -87.4% (active) | -56.5% (active) | -72.9% (active) | -68.8% (active) | -83.9% (active) | -18.7% (active) | -71.7% (active) |
| CC[C@]1(O)C[C@@H]2CN(CCc3c([nH]c4ccccc34)[C@@](C(=O)OC)(c3cc4c(cc3OC)N(C)[C@H]3[C@@](O)(C(N)=O)[C@H](O)[C@]5(CC)[C@@H]6C[C@@H]6CN6CC[C@]43[C@@H]65)C2)C1 | 32.7% | 44.2% | 55.4% | 24.1% | 8.06% (active) | 19.3% | -32.3% (active) | 12.7 | 18% | -44.3% (active) | 4.49% (active) | 11.8% | 85.5% | 2.3% (active) | 60.4% | 30.8% | 15.8% | 7.92% (active) | 53.6% | 1.22% (active) |
| Cn1ccnc1C(=O)/C=C/c1ccccc1 | 33.1% | 50.7% | 10.4% | -54.9% (active) | -17.9% (active) | -9.57% (active) | -67.4% (active) | 33.7 | -35.6% (active) | 23% | -54.5% (active) | 8.07% (active) | 62.9% | 34.7% | 12.9% | 23.3% | 20.5% | -38% (active) | 51.8% | -1.9% (active) |
| CCN(CC)S(=O)(=O)c1ccc(OC)c(NC(=O)c2[nH]c(C)c3c2CCCCC3=O)c1 | 46.9% | 50% | 44% | 31.5% | 53.4% | 38.3% | 26.9% | 45.2 | 41.5% | 35.6% | 72.8% | 30% | 60.6% | 43% | 38.9% | 68.4% | 34.1% | 36.1% | 39.6% | 42.3% |
